The sample as a whole holds a higher share of hits than the screen did.
IL1B secr inh: qHTS for Inhibitors of Inflammasome Signaling: IL-1-beta AlphaLISA Primary Screen; THP-1 LPS/ATP IL-1B secretion, AlphaLISA, 16 h; active compounds read low; activity change, % at 57.5 µM; 360,000 tested, 4.7% active; AID 743279, 2014; in the data active = activity change below about -50%; inconclusive = mostly about -30% to -49%
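Secreted IL-1B measured by AlphaLISA bead assay after 16 h compound exposure of THP-1 cells; compounds (final up to 57.5 uM) added 1 h before LPS (250 ng/mL) and ATP (1.25 mM) stimulation; lower signal means less secretion.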
DT40 TDP1 no CPT: qHTS for Inhibitors of human tyrosyl-DNA phosphodiesterase 1 (TDP1): qHTS in cells in absence of CPT | DT40 Tdp1-/- hTDP1 cells, no CPT, ATP luminescence, 48 h | Potency, µM (highest dose often 46.2 µM), usual class: inhibitors | 420,000 tested, 15% active | AID 686978, 2013; note: nearly all actives have a fitted effect of over 55% in size
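DT40 Tdp1-/-;hTDP1 cells, no CPT (DMSO vehicle only), 400 cells/well; compounds pin-transferred; ≥48 hr, 37 °C; CellTiter-Glo 30 min RT dark, luminescence read.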
TDP1 cell CPT: qHTS for Inhibitors of human tyrosyl-DNA phosphodiesterase 1 (TDP1): qHTS in cells in presence of CPT; chicken DT40 Tdp1-/-;hTDP1 cells + 20 nM CPT, ATP luminescence, 48 h; AID 686979, 2013; 420,000 tested, 12% active; Potency, µM (titrated, usually from 46.2 µM), actives largely listed as inhibitors; note: nearly all actives have a fitted effect of over 55% in size
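Chicken DT40 Tdp1-/- cells complemented with human TDP1, 400 cells/well, exposed to compounds plus 20 nM camptothecin for at least 48 h at 37 C; viability read as ATP content by CellTiter-Glo luminescence.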
HT1080 IDH1KD tx: qHTS for induction of synthetic lethality in tumor cells producing 2HG: qHTS for the HT-1080-IDH1KD cell line | HT-1080 IDH1 knockdown viability, ATP luminescence, 48 h | Potency, µM (titrated, usually from 46.1 µM), usual class: cytotoxic | 360,000 tested, 2% active | AID 686971, 2013
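After a 2 h attachment period, IDH1KD HT-1080 cells took pin-transferred compound for 48 h at 37 °C; ATP-based luminescence after 10 min room-temperature reagent incubation reported viability.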
12-LOX inh: Primary qHTS assay for inhibitors of human arachidonate 12S-lipoxygenase (ALOX12): Round 2 | Polyunsaturated fatty acid lipoxygenase ALOX12 (Homo sapiens), P18054 | purified 12hLO, xylenol orange hydroperoxide absorbance | 580,000 tested, 1.1% active | Potency, µM (series often up to 108 µM), usual class: inhibitors | AID 1671190, 2021
Target sequence (P18054 whole entry, looked up): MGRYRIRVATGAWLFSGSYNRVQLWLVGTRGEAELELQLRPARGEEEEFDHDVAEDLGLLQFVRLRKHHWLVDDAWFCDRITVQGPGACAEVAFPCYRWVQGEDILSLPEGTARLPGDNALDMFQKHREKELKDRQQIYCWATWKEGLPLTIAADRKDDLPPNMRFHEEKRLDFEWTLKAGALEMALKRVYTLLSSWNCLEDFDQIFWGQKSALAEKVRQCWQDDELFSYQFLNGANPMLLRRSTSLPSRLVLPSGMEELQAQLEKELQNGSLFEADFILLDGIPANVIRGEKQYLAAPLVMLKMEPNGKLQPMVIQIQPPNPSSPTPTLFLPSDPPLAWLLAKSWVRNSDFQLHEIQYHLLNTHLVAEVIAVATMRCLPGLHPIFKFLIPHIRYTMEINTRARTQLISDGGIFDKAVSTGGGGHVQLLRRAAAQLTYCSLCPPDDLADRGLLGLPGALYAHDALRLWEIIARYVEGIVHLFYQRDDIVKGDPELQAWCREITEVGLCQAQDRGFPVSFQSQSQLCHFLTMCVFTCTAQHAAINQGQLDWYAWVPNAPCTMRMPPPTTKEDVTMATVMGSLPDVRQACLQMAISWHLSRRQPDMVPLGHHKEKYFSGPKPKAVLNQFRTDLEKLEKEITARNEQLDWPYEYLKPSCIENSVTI
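Purified human 12hLO at 150 nM in 25 mM Hepes, 0.01% Triton X-100, pH 7.0, preincubated 15 min at room temperature with compound. Reaction started with 40 uM arachidonic acid, 30 min at room temperature. Hydroperoxide measured by Fe-xylenol orange, 573/405 nm absorbance ratio.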
HT1080NT lethal: qHTS for induction of synthetic lethality in tumor cells producing 2HG: qHTS for the HT-1080-NT fibrosarcoma cell line. HT-1080-NT fibrosarcoma viability, CellTiter-Glo ATP luminescence, 48 h. Potency, µM (doses to about 46.1 µM), actives largely listed as cytotoxic. 360,000 tested, 1.6% active;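 note: NT is the 2HG producing partner of a matched IDH1 knockdown line; nearly all actives have a fitted effect of over 55% in size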
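A 48-hour cytotoxicity screen used HT-1080-NT cells plated 2 hours before compound delivery. ATP-based CellTiter-Glo luminescence measured viability, normalized to DMSO and no-cell controls.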
A number is an active result; – = inactive; ? = inconclusive; · = no result given; [ ] = dose if it differs, or a comment. Unless noted, calls come from the whole dose curve; as a rule, active = well fitted curve in the direction sought with a large enough effect; inconclusive = small, poorly fitted or top-dose-only effect, or another doubt; inactive = no such curve, though single readings can be large; an effect the other way counts as inactive or inconclusive.

SMILES | IL1B secr inh | DT40 TDP1 no CPT | TDP1 cell CPT | HT1080 IDH1KD tx | 12-LOX inh | HT1080NT lethal
COc1ccc(CCNc2nc(SCc3ccccc3F)nc3ccccc23)cc1OC | · | 3.66µM | 3.66µM | · | – | ·
CCCCN(C)CCNC(=O)C1CCN(c2nc3ccc(CC)cc3s2)CC1 | · | 23.1µM | 20.6µM | · | – | ·
CC(C)(C)n1cnc2cc(NC(=O)c3cccs3)ccc21 | -70 | 23µM | ? | – | – | –
CN(C)c1ccc(CN2CCC(C(=O)NC(c3ccc(Cl)cc3)c3cnccn3)CC2)cc1 (configuration not stated) | ? | 16µM | 21µM | ? | ? | –
CCc1nc(N2CCCCC2)c2oc3ccccc3c2n1 | – | ? | ? | ? | – | ?
CC1(C)CC(NC(=O)c2ccccc2NS(=O)(=O)c2ccc(Br)cc2)CC(C)(C)N1 | – | – | – | – | – | –
COc1ccc2c(CNCc3cccs3)c(C(=O)O)n(Cc3ccc(F)cc3Cl)c2c1 | · | 1.46µM | 7.31µM | · | – | ·
Cc1[nH]c2ccccc2c1/C=N/NC(N)=S | – | – | – | – | – | –
CCN(CC(=O)NCc1cccs1)C(=O)c1cccc(S(=O)(=O)N(CC)c2ccccc2)c1 | – | 23.1µM | ? | – | – | –
N#Cc1c2c(c(NCc3ccco3)n3c1nc1ccccc13)CCC2 | – | 20.6µM | – | – | – | –
O=C1CCCC2=C1C1(CCCCC1)N=C(Nc1nc3ccccc3s1)N2 | – | ? | 18µM | – | – | –
COc1ccc(CCC(=O)NCc2ccccc2OC)cc1 | – | – | – | – | – | –
CC(=O)Oc1ccc(OC(C)=O)c(SCCCCCN2CCOCC2)c1 | – | 3.7µM | ? | ? | ? | ?
Fc1ccc(-c2cc3nc(-c4ccccc4)cc(N4CCN(CCN5CCOCC5)CC4)n3n2)cc1 | -74.3 | 7.31µM | 11.6µM | – | ? | –
CCCC(O)(CCC)C(=O)NN1CCCCC1 | – | ? | 23µM | – | – | –
CCOC(=O)c1c(C)[nH]c(C)c1C(=O)COC(=O)c1cccc(S(=O)(=O)N(CC)CC)c1 | – | 29.1µM | ? | – | – | –
O=C(c1cn(Cc2ccccc2)nc1-c1cccnc1)N1CCN(Cc2ccccc2)CC1 | – | – | ? | – | ? | –[9.24 µM]
COc1cccc(N2CCN(C(=O)COc3ccc4c(=O)c(-c5ccccc5)coc4c3)CC2)c1 | · | · | · | · | – | ·
CCCCn1c(N)c(N(CCC(C)C)C(=O)c2ccc([N+](=O)[O-])s2)c(=O)[nH]c1=O | – | ? | 23µM | – | ? | –
CC(=O)C1=C(O)CC(C)(C)CC1=NCc1nc2ccccc2[nH]1 | – | 16µM | ? | – | – | –
c1ccc(Cn2nnc3c(N4CCCCCC4)ncnc32)cc1 | – | 16.4µM | ? | – | – | –
CCn1c(=O)c2cc(C(=O)NCCOC)sc2c2ccccc21 | ? | ? | ? | – | – | –
Cc1c(C(=O)N2CCc3ccccc3C2)sc2nc(-c3ccccc3)cn12 | – | 21µM | ? | ? | – | –
COc1ccc(C(=O)N2CCC3(CC2)NC(=O)N(Cc2ccccc2)C3=O)c(OC)c1 | · | · | · | · | – | ·
Cc1cc(N2CCC(C)CC2)nc2ccc(NC(=O)c3ccc(N(C)C)cc3)cc12 | · | · | · | · | – | ·
SMILES | IL1B secr inh | DT40 TDP1 no CPT | TDP1 cell CPT | HT1080 IDH1KD tx | 12-LOX inh | HT1080NT lethal
O=C(NCCN1CCN(S(=O)(=O)c2ccc3ccccc3c2)CC1)C(=O)Nc1ccc(F)cc1 | · | · | · | · | – | ·
Cc1ccsc1CN1CCC(C(=O)N2CCCCCCNC(=O)CC2)CC1 | · | · | · | · | – | ·
COc1ccc(OC)c(NC(=O)CSCc2cnn(-c3ccccc3)c2-n2cccc2)c1 | – | 16.4µM | ? | – | – | –
CC(=O)c1ccccc1OCCOC(=O)c1ccc2c(c1)NC(=O)CS2 | · | · | · | · | – | ·
Cc1ccc(-c2noc(CSc3nnc(Cc4ccccc4)n3-c3cccc(C)c3)n2)cc1 | ? | 18.4µM | ? | ? | – | –[9.24 µM]
O=C(CSc1nc(C2CC2)nc2sc3c(c12)CCCC3)NCc1ccco1 | – | – | – | – | – | –
O=C(NC1CCCCC1)C1CN(S(=O)(=O)c2ccc(F)cc2F)CC12CCOCC2 (configuration not stated) | · | · | · | · | – | ·
O=C(CCCc1nc(-c2ccc(Cl)cc2)no1)Nc1cccnc1 | – | 14.6µM | 16.4µM | ? | – | –
COc1ccc(NC(=O)CSc2nc3ccncc3[nH]2)c(OC)c1 | – | 9.2µM | 23µM | – | – | –
CC(C)c1ccc(OCC(=O)Nc2ccc3oc(=O)ccc3c2)cc1 | – | – | – | – | – | –
N#Cc1cccc(NC(=O)c2cc(C3CCCCN3C(=O)CCCc3ccccc3)on2)c1 (configuration not stated) | ? | ? | 23.1µM | – | ? | –
Cc1ccc(/C=N/Nc2nnc(Cl)c3ccccc23)cc1 | -62.0 | 20.6µM | 23.1µM | – | – | –
Cc1ccc(S(=O)(=O)CCC(=O)N2CCN(c3ccc(Cl)cc3)CC2)cc1 | – | 20.6µM | 13µM | – | ? | –[9.24 µM]
Cc1[nH]n(-c2ccccc2)c(=S)c1C=NCCCN=Cc1c(C)[nH]n(-c2ccccc2)c1=S | -97 | – | ? | – | 11µM | –
CCCCc1nc(SCCN2CCOCC2)c2c(=O)n(C)c(=O)n(C)c2n1 | – | – | – | – | – | –
O=C1C=C(c2ccc(OC(F)(F)F)cc2)C[C@@H](c2ccc(F)cc2)C1 | – | ? | ? | – | · | –
Cc1ccc2nc(Nc3nc(C)cc(-c4ccccc4)n3)[nH]c(=O)c2c1 | – | 15µM | 21µM | – | – | –
C=CCn1c(C)cc(C(=O)CSc2nnc(NCc3ccccc3)s2)c1C | – | 15µM | 9.2µM | ? | – | ?
Cn1cc([C@@H](NC(=O)c2nc3ccccc3[nH]c2=O)C2CC(O)C2)cn1 (some centres not stated) | · | · | · | · | – | ·
CN(C)c1ccc(/C=C/c2ccnc3c(Cl)ccc(Cl)c23)cc1 | · | 10µM | 11.2µM | · | · | ·

High-throughput results deposited in PubChem BioAssay by National Center for Advancing Translational Sciences (NCATS).
